HT1080 IDH1KD tx: HT-1080 IDH1 knockdown cell toxicity (counter line). HT-1080 IDH1 knockdown viability, ATP luminescence, 48 h. Potency, µM (doses to about 46.1 µM), for the others: top-dose activity, negative = toxicity, actives largely listed as cytotoxic. 2% of 360,000 active;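 note: potency is the fitted concentration of half-maximal effect; 0% = DMSO wells and -100% = cell-free medium wells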
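Viability of IDH1-knockdown HT-1080 fibrosarcoma cells was assessed by CellTiter-Glo after 48 h at 37 °C with titrated compound; concentration-effect curves were classified by fit quality and response size.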
HT1080NT lethal: kills 2HG-producing HT-1080-NT fibrosarcoma cells; AID 686970; HT-1080-NT fibrosarcoma viability, CellTiter-Glo ATP luminescence, 48 h; 1.6% of 360,000 active; Potency, µM (titrated, usually from 46.1 µM), for the others: top-dose activity, negative = less viability, actives largely listed as cytotoxic;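 note: NT is the 2HG producing partner of a matched IDH1 knockdown line; potency is the fitted concentration of half-maximal effect; 0% = DMSO-treated cells and -100% = media-only wells without cells; nearly all actives have a fitted effect of over 55% in size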
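Viability by CellTiter-Glo luminescence after 48 h compound exposure at 37C of HT-1080-NT cells (750/well, RPMI, 5% FBS). % activity scaled between DMSO wells and medium-only wells, then curve-fitted and categorized by curve class.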
IL-1B inflam inh: inflammasome signaling inhibition, IL-1 beta readout; 4.7% of 360,000 active; activity change, % at 57.5 µM; THP-1 LPS/ATP IL-1B secretion, AlphaLISA, 16 h; active compounds read low; in the data active = activity change below about -50%; inconclusive = mostly about -30% to -49%
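Secreted IL-1B measured by AlphaLISA bead assay after 16 h compound exposure of THP-1 cells; compounds (final up to 57.5 uM) added 1 h before LPS (250 ng/mL) and ATP (1.25 mM) stimulation; lower signal means less secretion.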
TDP1 cell noCPT: qHTS for Inhibitors of human tyrosyl-DNA phosphodiesterase 1 (TDP1): qHTS in cells in absence of CPT | Potency, µM (highest dose often 46.2 µM), without a hit: at the top dose activity change, negative = growth inhibition, usual class: inhibitors | DT40 Tdp1-/- hTDP1 cells, no CPT, ATP luminescence, 48 h | AID 686978, 2013 | 15% of 420,000 active; note: potency is the fitted concentration of half-maximal effect; nearly all actives have a fitted effect of over 55% in size
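Readout: luminescence from CellTiter-Glo after 30 min in the dark at RT. Cells: DT40 Tdp1-/- with stable hTDP1, 400/well. Exposure: compounds alone, ≥48 hr, 37 °C.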
TDP1 cell CPT: growth inhibition of DT40 Tdp1-/-;hTDP1 cells with camptothecin (screen for TDP1 inhibitors) | chicken DT40 Tdp1-/-;hTDP1 cells + 20 nM CPT, ATP luminescence, 48 h | 12% of 420,000 active | Potency, µM (titrated, usually from 46.2 µM), inactives show top-dose activity change, negative = growth inhibition, actives largely listed as inhibitors; note: potency is the fitted concentration of half-maximal effect; nearly all actives have a fitted effect of over 55% in size
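Chicken DT40 Tdp1-/- cells stably complemented with human TDP1 were seeded at 400 cells/well in medium containing 20 nM camptothecin, exposed to pin-transferred compounds, and grown at 37 °C for at least 48 hr. Viability was read as ATP luminescence.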
* hit, by the source's call; ? = inconclusive; . = not tested or not shown. This is a sample that favours compounds with a hit; in the whole collection about 19% have one here. Unless noted, calls come from the whole dose curve; as a rule, active = well fitted curve in the direction sought with a large enough effect; inconclusive = small, poorly fitted or top-dose-only effect, or another doubt; inactive = no such curve, though single readings can be large; an effect the other way counts as inactive or inconclusive. Unless noted, % is set by controls: 0 for no effect and ±100 for the full control effect.

SMILES	HT1080 IDH1KD tx	HT1080NT lethal	IL-1B inflam inh	TDP1 cell noCPT	TDP1 cell CPT
CCC(c1nnnn1Cc1ccccc1)N(Cc1ccccc1)Cc1cc2cc(C)ccc2[nH]c1=O (configuration not stated)	.	.	.	?	11µM*
CCc1nc2c(OCc3c(C)noc3C)cccn2c1N(C)C(=O)C(C)C	12%	17%	6	?	?
Cc1oc(-c2ccccc2F)nc1CN1CCC(C(=O)NC2CCCc3ccccc32)CC1 (configuration not stated)	1%	-3%	-11	?	15µM*
Cc1ccc(-n2ncc3c(NCCCn4ccnc4)ncnc32)c(C)c1	0%	-12%	20	?	?
CC(=O)NC1C(=O)N(CCN2CCOCC2)c2ccc(Br)cc21 (configuration not stated)	1%	2%	6	-15%	-18%
COc1ccc(-c2cn3nc(N4CCCC(C(=O)Nc5ccccc5F)C4)sc3n2)cc1 (configuration not stated)	.	.	.	15µM*	21µM*
CCCc1c(-c2ccc(F)cc2)ncn1Cc1ccccc1OC	?	?	-5	2.1µM*	1.6µM*
COc1ccc(-c2c(C#N)c(N)nc3sc(C(=O)c4ccccc4)c(N)c23)cc1	14%	1%	-7	23µM*	?
Cc1ccc(C(=O)NN(CCC(=O)NC(C)(C)C)C2=NS(=O)(=O)c3ccccc32)cc1	20%	14%	-5	-1%	-8%
COc1ccc(-c2nc3sc(CCNC(=O)C(=O)Nc4ccc(OC)c(OC)c4)c(C)n3n2)cc1	.	.	.	1%	-6%
COc1ccc(-n2c(C)cc(/C=C3/SC(=S)N(C)C3=O)c2C)cc1	-2%	-2%	-7	18µM*	21µM*
CCc1ccccc1Nc1cc(C(=O)NC2CCC(C)CC2)c2ccccc2n1 (configuration not stated)	.	.	.	?	12µM*
O=Cc1c[nH]c2ccc(S(=O)(=O)N3CCCCC3)cc12	7%	-2%	1	-18%	-11%
CCCCN(CCCC)c1ccc(C=Nc2ccc(/C=C/c3ccnc4ccccc34)cc2)cc1C	.	.	.	10µM*	11µM*
CC(=O)NCC(=O)N1CCCC(C(=O)c2ccc(Oc3ccccc3)cc2)C1 (configuration not stated)	-18%	1%	-17	?	9.2µM*
CC1CN(S(=O)(=O)c2cc(C(=O)NC(C)c3cccnc3)ccc2Cl)CC(C)O1 (configuration not stated)	-8%	4%	30	-22%	?
CCOC(=O)Nc1ccc2c(c1)N(CCCN(C)C)c1ccccc1CC2	-4%	-25%	-10	?	23µM*
Cc1ccc(CN2CCC(c3cc(-c4cccs4)n[nH]3)CC2)cc1	?	?	-86*	?	?
COC(=O)CNc1nc(-c2ccccc2F)nc2ccccc12	-2%	-6%	-19	?	-28%
O=C(CSc1nc(-c2ccccc2)nc2c1CCCC2)c1ccc(F)cc1	.	.	.	-25%	3%
COc1ccc(CCc2cc(OC)cc(=O)o2)cc1	5%	4%	-17	-18%	7%
CCN(CC)CCC(c1cc(OC)c(OC)c(OC)c1)c1c(O)cc(OC)cc1OC (configuration not stated)	0%	0%	21	?	?
CCOC(=O)c1cnc2sc3c(n2c1=O)CCCC3	-11%	-12%	0	15µM*	26µM*
CCn1c(SCc2ccc(Cl)c(Cl)c2)nnc1C(C)NC(=O)c1ccc(OC)cc1 (configuration not stated)	5%	6%	-8	16µM*	16µM*
O=C(CSc1nnc(NC(=O)C2CC2)s1)Nc1ccc2c(c1)OCCO2	3%	-4%	37	?	-3%
CN(C)CCNc1ncnc2c1ncn2[C@H]1CN(CCc2ccccc2)C[C@@H](CO)O1	16%	30%	21	-18%	-5%
